Results on 39 molecules are retold here after PubChem BioAssay (NCI).

About 83,000 compounds went through this panel and 20% of them were active in at least one assay; those are over-represented in the sample as a whole.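 Compound tested at a single concentration for 48 hours in 96-well plates; a percent growth value below 10 was scored as active.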 The source made the active and inactive calls.

The assay deals with OVCAR-3 ovarian. Nature of the assay: NCI-60 one-dose screen, 48 h (100 = growth as untreated, 0 = no growth, -100 = all killed). As to conditions: 10 µM unless noted.
Regarding `CSc1nc(N)n2nccc2n1`, the growth is 106% (inactive). With `Cc1nnc(-c2cc3c(ccc4ccccc43)oc2=O)c2cn(-c3ccc(Cl)cc3)nc12` the figure was 89.8% (inactive).

As for `COc1ccc(CNCCCN2C(=O)c3ccc4c5c(ccc(c35)C2=O)C(=O)N(CCCNCc2ccc(OC)c(OC)c2OC)C4=O)c(OC)c1OC`, the growth was -91.8% (active). For `CCCCCCCCCCCCOC(=N)N(C)C` the value was 92.6% (inactive); for `COCC(=O)NNc1[nH]c(-c2ccc(OC)cc2)cc1C#N`, 129% (inactive). As for `c1cc(C2CCCCC2)ccc1OCCCCCCN1CCNCC1`, the growth was 40.5% (inactive). For `O=C(CCCC(=O)Nc1ccc(Cn2nnc3cc(Cl)c(Cl)cc32)cc1)Nc1ccc(CN2N=NC3C=C(Cl)C(Cl)=CC32)cc1` (centres undefined) the value was 87.7% (inactive).

For the molecule `COc1cc(N)c2nccc(C)c2c1OC`, the growth is 111% (inactive). Consider `COc1ccc(Cn2cc3c(c2)-c2oncc2CC3)cc1OC`, for which the growth was -27.4% (active). With `Brc1c(-c2ccncc2)nc2n1CCS2` the figure was 97.6% (inactive). For `CCc1c(C)c2ccc(OCC(=O)N=Nc3c(O)[nH]c4ccccc34)c(C)c2oc1=O`, the growth is -58.2% (active). Turning to `Nc1ccc(N=Nc2ccccc2)c2cc(S(=O)(=O)O)ccc12`, the growth is 108% (inactive).

As for `CC(C)CSc1nc(-c2ccc(F)cc2)c(C#N)c(N2CCCCC2)n1`, the growth was 93% (inactive). With `Cc1ccc2c(O)c(O)cc(NC(C)CCCN)c2n1` (centres undefined) the figure was 10.8% (inactive); with `CCn1cnc(C[C@H](NC(=O)[C@@H](NC(=O)Nc2cc(C(F)(F)F)cc(C(F)(F)F)c2)C(C)(C)C)C(=O)OC)c1`, -96.5% [100 µM] (active); with `CC(C)OCC1CO1` (centres undefined), 107% (inactive). For `COc1ccc(-c2nnc(SCC(=O)Nc3ccc(C(=O)/C=C/c4cc(OC)c(OC)c(OC)c4)cc3)n2-c2ccccc2)cc1OC` the value was -37% [100 µM] (active). With `[N-]=[N+]=Nc1ncc(-c2ccc(C(F)(F)F)cc2)c(NC2CCCCCC2)n1` the figure was 7.63% [100 µM] (active); with `CC(C)(C)c1cc(C[P+](c2ccc(Cl)cc2)(c2ccc(Cl)cc2)c2ccc(Cl)cc2)cc(C(C)(C)C)c1O`, 90.3% (inactive).

On to `O=C(OCC1CC2(Cl)C(Cl)=C(Cl)C1(Cl)C2(Cl)Cl)C1C(C(=O)OCC2CC3(Cl)C(Cl)=C(Cl)C2(Cl)C3(Cl)Cl)C2(Cl)C(Cl)=C(Cl)C1(Cl)C2(Cl)Cl` (centres undefined), for which the growth was 107% (inactive). With `O=S(=O)(Cc1cccc2c(CS(=O)(=O)c3ccc(Cl)cc3)cccc12)c1ccc(Cl)cc1` the figure was 95.9% (inactive). With `O=C(/C=C1\C(=O)N(Cc2ccccc2)c2ccccc21)c1ccc(OCCN2CCCCC2)cc1` the figure was -37% (active). With `CC(C)(C)C(=O)CCCCCCCC/C=C/CCCC(O)c1ccco1` (centres undefined), the growth was 126% (inactive). For `CC(=O)CCS(=O)c1ccccc1` (centres undefined), the growth was 101% (inactive). With `O=P(OCCCl)(OCCCl)C(O)c1ccccc1Cl` (centres undefined), the growth is 96.8% (inactive). For `CC1(C)C(O)NC(Cl)=C(C#N)C1(C#N)C#N` (centres undefined) the value was 229% (inactive). On to `COc1ccc(C(O)(c2ccccc2)C(C(=O)O)c2ccccc2)cc1` (centres undefined), for which the growth is 114% (inactive). With `O=C(O)CC1Cc2ccccc2C1C(=O)O` (centres undefined) the figure was 102% (inactive); with `O=c1[nH]c(=S)[nH]c(O)c1/C=C1\C=Nc2ccccc21`, 33.3% (inactive); with `O=C1NCCN1/N=C/c1c(Cl)nc2n1CCS2`, 106% (inactive). With `CCCC(=O)Nc1ccccc1C(=O)O` the figure was 94.7% (inactive); with `CC(C)OC(=O)Nn1cnc2ccccc21`, 111% (inactive); with `O=C(NC1CCN(Cc2ccccc2)CC1)c1cc(-c2cccnc2)nc2ccc(Cl)cc12`, 94.4% (inactive). For `O=S(=O)(O)c1ccc2c(c1)Sc1cc(S(=O)(=O)O)ccc1O2` the value was 122% (inactive). For `CCCCCc1ccnc(CC(=O)c2ccc(OC)cc2)c1`, the growth was 93.7% (inactive). With `COc1ccc(-c2nc(SCC(C)C)nc(Nc3ccc([N+](=O)[O-])cc3)c2C#N)cc1` the figure was 81.5% (inactive); with `COc1cc2ncnc(Nc3ccc4c(cnn4C(=O)Nc4ccccc4)c3)c2cc1OC`, 95.7% (inactive). For `CCCCCSc1ccc2nc(NC(=O)OCC)sc2c1` the value was -7.09% (active); for `COc1ccc(C2=C/C(=C\c3ccc(Cl)cc3)C(=O)NN2C(=S)NN)cc1`, 111% (inactive).
